Screens from PubChem BioAssay.
This excerpt belongs to a sample that is enriched for hits.
VCAM1 TNFa pot: potentiators of TNFa-induced VCAM1 expression, primary screen, imaging, HUVEC, TNFa stimulus, immunofluorescence; 93,000 tested, 0.19% active; HUVEC TNFa-stimulated VCAM-1 immunofluorescence, high-content imaging; scaled per plate to unstimulated/TNFa-only wells; AID 808, 2007; activation, % at 2 µM;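 active = activation above the screen mean plus 3 SD, with well images confirming the hit on visual review, cut at about 28% in these data, passing the limit was not always enough; inconclusive = activation above that limit but images do not confirm it; inactive = activation not above that limit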;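 note: signal is the number of cytoplasmic VCAM-1 stained grains per positive cell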
VCAM1 pot conf: potentiators of TNFa-induced VCAM1 expression, confirmation, imaging, HUVEC, triplicate retest; shares compounds with VCAM1 TNFa pot; HUVEC TNFa-stimulated VCAM-1 immunofluorescence imaging; activation, % at 2 µM; 230 tested, under 10 active; AID 1034, 2008;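 active = activation above 30% in triplicate retests at 2 µM, then confirmed by visual review of the well images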;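 note: scaled per plate between unstimulated and TNFa-stimulated DMSO control wells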
* = called active by the depositor; ? = inconclusive.

SMILES	VCAM1 TNFa pot	others
CCOC(=O)N1CCN(C(=O)C2CCC(CNS(=O)(=O)c3ccccc3)CC2)CC1 (stereo unspecified)	-9.7
O=[N+]([O-])c1ccc(-c2nnc(-c3ccccc3)c(N3CCOCC3)n2)cc1	-9.5
O=S(=O)(C/C(=C/CO)S(=O)(=O)c1ccccc1)c1ccccc1	-85.8
CCn1c(=O)c2c(cnn2C)c2ccccc21	-13.2
O=C(COC(=O)c1ccncc1)NC(=O)C1CCCCC1	2.2
CCOc1nc(-c2ccncc2)nc2ccccc12	43.4*	VCAM1 pot conf=-8.9
CC(=O)SCCC(=O)Nc1ccccc1	-8.4
CN(c1ccccc1C(=O)NCc1ccccn1)S(C)(=O)=O	5.6
O=C(C1CCC(Cn2c(=S)[nH]c3ccccc3c2=O)CC1)N1CCN(c2ccccc2)CC1 (stereo unspecified)	-7.9
CC(C)(C)NS(=O)(=O)c1ccc(CCC(=O)NCc2ccco2)cc1	-24.0
COc1ccccc1NC(=O)Cn1cnc2sc(C(=O)NCc3ccco3)c(C)c2c1=O	-29.1
CCCC(c1c(C)n(C)n(-c2ccccc2)c1=O)c1c(C)n(C)n(-c2ccccc2)c1=O	-2.8
COC(=O)c1ccccc1NC(=O)NCC1CCCO1 (stereo unspecified)	-3.5
COCCNC(=O)c1ccccc1NC(=O)c1ccccc1N(C)S(=O)(=O)c1ccccc1	31.6*	VCAM1 pot conf=-5.4
CCOC(=O)N1CCN(C(=O)c2ccc(N(C)S(C)(=O)=O)cc2)CC1	6.4
Cc1cc(=O)oc2ccc(OCC(=O)N3CCC(C)CC3)cc12	-37.0
O=C1CN2C(=N1)N(Cc1ccccc1)c1ccccc12	-3.6
COc1ccc(CCNC(=O)c2ccc(CS(=O)(=O)c3ccc(C)cc3)o2)cc1OC	5.6
CC(CCc1ccccc1)NC(=O)COC(=O)C1=COCCO1 (stereo unspecified)	-1.4
COc1ccc(CC(=O)OCc2cc3ccc(C)cc3[nH]c2=O)cc1	-92.8
Cc1cccn2cc(CNC(=O)C3CCCCC3)nc12	59.5*	VCAM1 pot conf=-13.5
C=C(C)CSc1nc(C)c(Cc2ccccc2)c(=O)[nH]1	-2.4
Cc1ccn2c(-c3csc(NCc4ccccc4)n3)c(C)nc2c1	-21.5
COC(=O)C(C)NC(=O)C12CC3CC(CC(C3)C1)C2 (stereo unspecified)	-13.6
CCOC(=O)CN=C1CC(C)(C)CC2=C1Sc1ncnc(N(C)C)c1N2	-7.8
SMILES	VCAM1 TNFa pot	others
O=C(Nc1ccc(N2CCN(C(=O)c3ccco3)CC2)c(Cl)c1)c1cc2ccccc2o1	?	VCAM1 pot conf=-11.1
COc1ccc(CNC(=O)c2ccc(C)o2)cc1	13.2
Cn1c(SCC(=O)Nc2ccccc2)nnc1-c1ccc(NC(=O)CCc2ccccc2)cc1	3.3
CN(C)S(=O)(=O)N1CCN(C(=O)N2CCCCCC2)CC1	-34.4
CCn1c(SCC(=O)N2CCN(c3ccccc3)CC2)nnc1-c1c[nH]c2ccccc12	-7.4
CCC(C)C1C(C#N)=C(N)Oc2n[nH]c(-c3ccccc3)c21 (stereo unspecified)	-55.9
C=CCNc1sc(C(=O)C2CC2)c(N)c1C#N	30.1*	VCAM1 pot conf=-7.6
O=C(Nc1ccc(Cl)cc1)C1CCC(=O)N1Cc1ccccc1Cl (stereo unspecified)	-0.6
CC(=O)OCc1nc2sc3c(c2c(=O)[nH]1)CCCC3	-0.8
Cc1oc(C(=O)O)cc1CSCc1cc(C(=O)O)c(C)o1	3.8
Cc1ccc2oc3c(c(=O)c2c1)C(c1cccc(Br)c1)N(Cc1ccco1)C3=O (stereo unspecified)	-4.4
O=C(c1csc2c1CCCC2)N1CCN(c2ncccn2)CC1	-13.9
Cc1ccc(-n2c(C(C)n3nc(C)c([N+](=O)[O-])c3C)n[nH]c2=S)cc1 (stereo unspecified)	-11.8
CC(=O)Oc1ccc(C(=O)Nc2ccc3c(c2)C(=O)N(CCC(=O)O)C3=O)cc1	-5.2
c1ccc2c(c1)nc(CN1CCOCC1)n1c3ccccc3nc21	19.3
CCOC(=O)c1ccc(-n2[nH]c(-c3ccccc3)cc2=O)cc1	5.3
Cn1cnnc1SCCNS(=O)(=O)c1ccccc1	7.4
Cc1ccc(S(=O)(=O)NCCCNC(=O)c2ccccc2)cc1	2.1
Cc1cc2nc(-c3ccc(NC(=O)C(C)C)cc3)oc2cc1C	58.0*	VCAM1 pot conf=-2.6
Cc1cc(C)n(C(=O)COc2ccc(Cl)cc2Cl)n1	43.3*	VCAM1 pot conf=-12.0
Cc1oc2cc3c(C(=O)N4CCCCC4)c(C)oc3cc2c1C(=O)N1CCCCC1	-89.1
COc1ccccc1C1C(C(C)=O)=C(C)N=c2s/c(=C\c3cc(OC)c(OC)c(OC)c3)c(=O)n21 (stereo unspecified)	15.8
CCN(CC)S(=O)(=O)c1cc([N+](=O)[O-])ccc1NNC(=O)Nc1ccc(Cl)c(Cl)c1	-23.1
Cc1ccc(C)c(S(=O)(=O)NCc2ccc(C(=O)N3CC(C)OC(C)C3)cc2)c1 (stereo unspecified)	5.7
Cc1cc(C)c(NC(=S)N2CCC(N(C)CC3CCCO3)CC2)c(C)c1 (stereo unspecified)	0.2
SMILES	VCAM1 TNFa pot	others
CCOC(=O)c1c(CC(C)C)csc1NC=O	2.3
COc1cc(NC(=O)c2ccco2)c(OC)cc1NC(=O)Nc1cccc(Cl)c1	-1.2
O=S1(=O)N=C(N2CCN(c3ccc(F)cc3)CC2)c2ccccc21	-18.7
COc1ccc(NC(=O)c2ccc(-n3cccn3)nc2)c(OC)c1	6.4
O=C(N/N=C/C(Cl)=C\c1ccccc1)c1cnccn1	62.9*	VCAM1 pot conf=-17.3
Cc1cc(C(=O)CN2C(=O)c3ccccc3C2=O)c(C)n1C1CC1	128.6*	VCAM1 pot conf=-14.4
CCOC(=O)c1c(N)sc(-c2ccccc2)c1C	45.3*	VCAM1 pot conf=-10.1
COC(=O)C1=C(C)N(Cc2ccco2)C(=O)C1	-9.0
CCOC(=O)C1=C(Cc2ccc(Cl)cc2)C(=O)c2ccccc2C1=O	-6.2
CCN(CC)c1ccc2c(c1)OC(N)=C(C#N)C2c1cccnc1 (stereo unspecified)	-39.1
CC(C)c1ccc(NC(=O)CSc2nnc(-c3ccccn3)n2C)cc1	0.5
COC(=O)c1cc(NC(=O)c2cc(C)oc2C)cc(C(=O)OC)c1	33.1
Cc1ccc(-n2c3c(cc(C(=O)O)c2=O)C(=O)CC(C)(C)C3)cc1	14.3
O=C(COc1ccc(S(=O)(=O)N2CCCCC2)cc1)NC1CCCCC1	-3.8
Cc1nn(CCC(=O)NNC(=S)Nc2cccc(Cl)c2)c(C)c1[N+](=O)[O-]	-40.4
CCOC(=O)Nc1ccc2c(c1)N(C(=O)C(C)N1CCCC1)c1ccccc1CC2 (stereo unspecified)	-1.3
CCCn1nnc(NC(=O)COc2ccc(C3CCCCC3)cc2)n1	67.8*	VCAM1 pot conf=-14.2
O=C(Oc1ccc(-c2ccccc2)cc1)N1CCCCC1	7.4
CCOCC(=O)Nc1nnc(COCC)s1	-8.7
COc1nn(CC(=O)N2N=C(C)CC2(O)C(F)(F)F)cc1[N+](=O)[O-] (stereo unspecified)	6.6
CCOC(=O)c1cc(CC)sc1NC(=O)Cc1ccccc1	34.9*	VCAM1 pot conf=-8.9
O=C(Nc1ccccc1)N1CCCc2ccccc21	9.6
COC(=O)c1ccc(C)c(NC(=O)C2COc3ccccc3O2)c1 (stereo unspecified)	-7.4
CC(C)(C)c1ccc(OCC(=O)N2CCN(C=O)CC2)cc1	68.9*	VCAM1 pot conf=-9.1
CCOC(=O)C1CCN(Cc2c(F)cccc2Cl)CC1	6.6
COc1cccc(-c2nnc(SCCC(=O)O)n2C)c1	7.2
Cc1ccc(CNC(=O)CSc2ncccn2)cc1	9.5
CCOC(=O)c1cc2nc(Nc3ccc(OC)cc3)sc2s1	28.6
CC(C)c1nnc(NC(=O)CCC(=O)N2CCN(C3CCCCC3)CC2)s1	-35.9
CCn1c2ccccc2c2cc(NC(=O)CSc3nnc(-c4cccc(C)c4)o3)ccc21	8.4
